From PubChem BioAssay (NCI)
Compounds without any hit were thinned out: in the full panel of roughly 83,000, 20% have a hit.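 Step 1: grow cells in 96-well plates. Step 2: add test compound at a single concentration. Step 3: incubate 48 h. Step 4: record percent growth.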 A number with no mark means an inactive call. Active and inactive are the calls of the source. The calls were made as follows: active = growth percent below 10; inactive = the rest.

What was measured:
Experiment in all cases: NCI-60 one-dose screen, 48 h (100 = growth as untreated, 0 = no growth, -100 = all killed)
Conditions in all cases: 10 µM unless noted
T-47D breast = tested on: T-47D breast
BT-549 breast = tested on: BT-549 breast
MDA-MB-435 melanoma = tested on: MDA-MB-435 melanoma
SW-620 colon = tested on: SW-620 colon
MCF7 breast = tested on: MCF7 breast
HCT-116 colon = tested on: HCT-116 colon
HCC-2998 colon = tested on: HCC-2998 colon
KM12 colon = tested on: KM12 colon

Structure (SMILES) | growth (T-47D breast) | growth (BT-549 breast) | growth (MDA-MB-435 melanoma) | growth (SW-620 colon) | growth (MCF7 breast) | growth (HCT-116 colon) | growth (HCC-2998 colon) | growth (KM12 colon)
CCOC(=S)SCc1ccc(Cl)cc1 | 120% | 96.3% | 101% | 101% | 103% | 92.3% | 131% | 108%
ClC1=C2NC=NC2n2c(nnc2-c2ccc(Cl)cc2)N1 (stereo not drawn) | 90.8% | 101% | 99.9% | 115% | 85.6% | 98.5% | 102% | 99.6%
Cc1ccc2c(c1)C(=O)c1c-2c(OCCCN(C)C)nc2ccccc12 | 63.4% | 71.5% | -32.1% (active) | -57.3% (active) | -75.8% (active) | 21% | -15.2% (active) | -46.4% (active)
CS(=O)(=O)c1ccc(-c2cnc3ccc(-c4cccc(S(C)(=O)=O)c4)nn23)cc1 | 18.7% | 23% | 49.6% | 75.6% | 18.4% | 34% | 55.4% | 47.1%
CC(C)[C@H]1COC(=O)N1[C@@H]1C(=O)N([C@@H](CCC(=O)N2CCN(C3CCCC3)CC2)C(=O)N[C@@H]2CCCc3ccccc32)[C@@H]1/C=C/c1cccc(Br)c1 | 39.9% | 27.6% | 30.2% | 45.2% | 23% | 14.3% | 30.8% | 35.6%
Cn1c(=O)c2[nH]c(C(O)C(O)C(O)C(O)CO)nc2n(C)c1=O (stereo not drawn) | 90.8% | 108% | 108% | 102% | 97.9% | 106% | 103% | 101%
CC(C)c1c(C(=O)Nc2ccccc2)c(-c2ccccc2)c(-c2ccc(F)cc2)n1CC[C@@H]1CC=CC(=O)O1 | 17.1% | -30.6% (active) | 2.54% (active) | -45.1% (active) | -22.8% (active) | -62.5% (active) | -69.8% (active) | -60.7% (active)
CCOC(=O)c1ccc2c(c1)nc(/C=C/c1ccc(Cl)cc1)n2-c1cc(C(C)(C)C)[nH]n1 | 56.2% | 57.4% | 62.7% | 64.9% | 42.4% | 52% | 88.4% | 54%
CCc1ccccc1NC(=O)c1sc2nc3c(cc2c1N)C(=O)CCC3 | 23.2% | 48% | -56.6% (active) | 25.7% | 8.92% (active) | 26.1% | 24% | 25.4%
COc1cc2c(c(OC)c1OC)-c1ccc(N=NC(N)=S)c(=O)cc1[C@@H](NC(C)=O)CC2 | 62.2% | -37.5% (active) | 0.0927% (active) | 17.3% | 8.57% (active) | -28.4% (active) | -13.6% (active) | -31.1% (active)
CC1(C)CC(=O)C(c2c(-c3ccccc3)[nH]c3[nH]c(=S)[nH]c(=O)c23)=C(O)C1 | 98.1% | 106% | 90.8% | 104% | 99.6% | 102% | 108% | 118%
OC(c1cccc(C(F)(F)F)c1)c1cnccc1NC1CCCCCC1 (stereo not drawn) | -3.18% (active) | 71.4% | 32.6% | 3.19% (active) | -6.03% (active) | 14.4% | -70.1% (active) | 3.96% (active)
C=C1CCC2C3(C)COC(c4ccc(SC)cc4)OC3CCC2(C)C1C/C=C1/C(=O)OCC1O (stereo not drawn) | 23.6% | 64.6% | 61.3% | 10.6% | 27.7% | 11.2% | 90.5% | 44.3%
C/C(Cc1ccc(Cl)cc1)=C(\c1ccc(OCCN2CCCCCC2)cc1)c1ccc(OC(=O)C2CCCCC2)cc1 | 49.1% | 86.6% | 58.7% | 56.9% | 29.6% | 44% | 10.4% | 53.1%
CCOC(=O)/C=C/c1ccc(C(=O)OCC)[nH]1 | 34.9% | 88.2% | -39.5% (active) | 19.2% | 25.7% | 26.3% | 44.1% | 26.6%
CNC(=S)N/N=C/CSC/C=N/NC(=S)NC | 33.2% | 96.8% | 81.7% | 64.5% | 3.33% (active) | 63.3% | 97.6% | 75.9%

Structure (SMILES) | growth (T-47D breast) | growth (BT-549 breast) | growth (MDA-MB-435 melanoma) | growth (SW-620 colon) | growth (MCF7 breast) | growth (HCT-116 colon) | growth (HCC-2998 colon) | growth (KM12 colon)
COc1cc(C2CC(=O)c3c(C)nn(-c4nc5ccccc5[nH]4)c3C2)cc(OC)c1OC (stereo not drawn) | 60% | 77.7% | 99.8% | 99.6% | 76.4% | 68.7% | 82.4% | 102%
CC/C=C\C[C@H](O)C/C=C1/C(=O)C=C[C@@H]1C/C=C\CCCC(=O)NC(C)C | 11.4% | 0.828% (active) | 5.43% (active) | 11.7% | 14.4% | -54.3% (active) | -55.5% (active) | -43.5% (active)
CCN(CC)CC(C)Nc1ccc([N+](=O)[O-])c2sc3ccccc3c(=O)c12 (stereo not drawn) | 31.2% | 60.4% | 24.1% | 19.1% | 7.9% (active) | 24.5% | 41.3% | 29.2%
CCCCCCCCCC(=O)Oc1ccc(/C(=C(/C)c2ccccc2)c2ccc(OCCN3CCCC3)cc2)cc1 | 3.1% (active) | 24.5% | -59% (active) | -21.9% (active) | -14.1% (active) | 15.8% | -11.2% (active) | 15.2%
c1ccc(CSc2ncnc3nc[nH]c23)nc1 | 107% | 122% | 92.3% | 113% | 99.7% | 93.1% | 125% | 106%
O=c1[nH]c(-c2ccccn2)nc2sc3c(c12)CCCCC3 | 33.8% | 70.1% | 55.7% | 29.5% | 32.9% | 24.7% | 68.7% | 39.4%
Cc1cc(Nc2nc(-c3cccnc3)nc3ccccc23)n[nH]1 | 27.2% | 47.2% | 56.2% | 47% | 23% | 30.9% | 69.7% | 19.1%
CC(C)(C)n1cc(-c2ccnc(NCCCNS(=O)(=O)c3cccc4ccccc34)c2)c(-c2cccc(O)c2)n1 | 7.41% (active) | 39.8% | 36.4% | 16.3% | 11.5% | 29.4% | -49.4% (active) | 14.3%
CN(CC(=O)N(Cc1ccc(C2CCCCC2)cc1)c1ccc(C(=O)NO)cc1)S(=O)(=O)c1c(F)c(F)c(F)c(F)c1F | 11.2% | 93% | 99.1% | 20.1% | 24.9% | 75.6% | 84.2% | 99.4%
Cc1ccc2c(NCCCN(C)C)c3c(C)nn(C)c3nc2c1 | 44.8% | 54.3% | 37.1% | 23.5% | 5.14% (active) | 20.2% | 59.3% | 32.8%
CC(=O)Oc1cc2cnc3c4cc(OC(C)=O)c(OC(C)=O)cc4ccc3c2cc1OC(C)=O | 14.7% | 26.8% | 23.3% | 24.8% | 6.96% (active) | 5.17% (active) | 45.7% | 22.8%
O=C(/C=C\c1cccc([N+](=O)[O-])c1)c1ccccc1 | -5.11% (active) | 90.1% | 65.7% | -30.1% (active) | -9.56% (active) | -68.3% (active) | 10.9% | -49.7% (active)
CN(C)CCCC(=O)Nc1ccc(Cn2nnc3c2C(=O)c2nnn(Cc4ccc(NC(=O)CCCN(C)C)cc4)c2C3=O)cc1 | -5.44% (active) | 80.5% | -83.7% (active) | 52.3% | -40% (active) | 6.95% (active) | 59.3% | 81.4%
C=C1CC[C@@H]2[C@](C)(COC(C)=O)[C@H](OC(C)=O)CC[C@@]2(C)[C@@H]1CC(Nc1ccc(S(=O)(=O)Nc2nc(C)cc(C)n2)cc1)C1=CCOC1=O (stereo partly drawn) | 68.8% | 71.9% | 67% | 40% | 40.3% | 39.2% | 100% | 64.7%
COc1cc(OC)c(/C=C/S(=O)(=O)Cc2ccc(OC)c(N)n2)c(OC)c1 | 44.8% | 8.17% (active) | 2.24% (active) | 25.5% | 12.9% | 2.03% (active) | 18.8% | 12.9%
